KinaseGlo FLuc: Counterscreen for Luciferase (Kinase-Glo TM) Inhibition. Luciferin 4-monooxygenase (Photuris pensylvanica), Q27757. Kinase-Glo luciferase, ATP luminescence, 8 min. Potency, µM (series often up to 38.3 µM), inactives show top-dose activity change, negative = inhibition, most hits filed as inhibitors. 0.28% of 200,000 active; note: nearly all actives have a fitted effect of over 60% in size
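Kinase-Glo luciferase light output from ATP and luciferin was measured with 10 uM ATP, within the enzyme's linear range. Buffer: 50 mM imidazole pH 7.2, 50 mM KCl, 7 mM MgCl2, 0.01% Tween 20, 0.05% BSA; luminescence read after 8 min at ambient temperature.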
VP16 counter: VP16 counterscreen qHTS for inhibitors of ROR gamma transcriptional activity; Drosophila S2 Gal4-VP16 UAS-luciferase, luminescence, 20 h; Potency, µM (highest dose often 53.6 µM), inactives show at the top dose activity, negative = inhibition, actives largely listed as inhibitors; 3.5% of 310,000 active; AID 2546, 2010;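 note: Gal4-VP16 expression switched on by copper sulfate through the metallothionein promoter; nearly all actives have a fitted effect of over 50% in size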
RORg inh: qHTS for inhibitors of ROR gamma transcriptional activity | Nuclear receptor ROR-gamma (Mus musculus), P51450 | Drosophila S2 Gal4-RORgamma UAS-luciferase reporter, 20 h | Potency, µM (doses to about 53.6 µM), inactives show at the highest dose activity change, negative = inhibition, actives largely listed as inhibitors | 5.4% of 310,000 active; note: nearly all actives have a fitted effect of over 60% in size
Target sequence (P51450 whole entry, looked up, the tested form may be a part): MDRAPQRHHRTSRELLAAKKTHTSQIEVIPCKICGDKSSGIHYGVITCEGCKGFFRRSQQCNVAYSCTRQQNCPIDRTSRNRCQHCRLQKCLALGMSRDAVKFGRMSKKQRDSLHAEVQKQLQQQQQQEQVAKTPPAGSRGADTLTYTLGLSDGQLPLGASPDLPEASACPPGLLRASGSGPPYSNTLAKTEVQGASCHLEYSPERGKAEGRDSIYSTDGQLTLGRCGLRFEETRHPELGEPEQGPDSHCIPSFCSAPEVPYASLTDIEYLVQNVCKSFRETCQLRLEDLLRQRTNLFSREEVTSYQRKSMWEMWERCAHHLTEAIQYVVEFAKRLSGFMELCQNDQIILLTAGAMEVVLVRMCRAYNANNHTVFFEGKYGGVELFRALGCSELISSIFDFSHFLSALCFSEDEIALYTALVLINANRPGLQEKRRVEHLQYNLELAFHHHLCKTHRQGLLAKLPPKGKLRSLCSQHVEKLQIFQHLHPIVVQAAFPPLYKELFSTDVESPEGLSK
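Compounds are pin-transferred onto Drosophila Schneider cells expressing a copper-inducible Gal4–ROR gamma transactivation domain fusion. After 1 hr, copper sulfate is added to 700 uM final; luciferase is read 20 hr later.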
* marks the source's active call; other numbers are inactive results; [ ] = remark or other dose. Sampled rows, rich in hits. Any-hit rate of the full collection: about 6.2%. Calls come from the whole dose curve; as a rule, active = well fitted curve in the direction sought with a large enough effect; inconclusive = small, poorly fitted or top-dose-only effect, or another doubt; inactive = no such curve, though single readings can be large; an effect the other way counts as inactive or inconclusive. % is set by controls: 0 for no effect and ±100 for the full control effect; potency is the fitted concentration of half-maximal effect.

CCNC(=O)N1CCCC(C(=O)c2ccc(C(F)(F)F)cc2)C1 (stereo unspecified) was read as VP16 counter -9% and RORg inh 5%.
`Cc1noc(C)c1C(=O)N1CCC[C@@]2(CCN(Cc3nccs3)C2)C1` gave KinaseGlo FLuc 1%, VP16 counter 1% and RORg inh 4%.
Screening O=C(NNC(=S)NC(=O)c1cccc([N+](=O)[O-])c1)c1ccc(O)cc1 returned VP16 counter 13µM* and RORg inh 13µM*.
For COCCn1c(-c2ccccc2)cnc1N the results were KinaseGlo FLuc -1%, VP16 counter inconclusive and RORg inh 11µM*.
Screening CCS(=O)(=O)C(C)(CCl)C(=O)Nc1ccc(C(=O)OC)cc1 (stereo unspecified) returned VP16 counter 1% and RORg inh 16%.
Cc1cccc(N2CN(Cc3ccco3)CNC2=S)c1C was read as KinaseGlo FLuc 2%, VP16 counter 11µM* and RORg inh 7.1µM*.
COC(=O)C1=C(C(=O)OC)[C@@H]2N(Cc3ccccc3)c3ccccc3[C@@]23C[C@@H](C(=O)OC)N(S(=O)(=O)c2cccs2)C3=N1 was read as KinaseGlo FLuc -5%[7.66 µM].
Screening O=C1/C(=C\c2ccc(O)cc2)SC(=S)N1Cc1ccccc1 returned VP16 counter -12% and RORg inh inconclusive.
Screening CC(=O)N1CCN(c2ccc(Oc3ccc([N+](=O)[O-])c(C(F)(F)F)c3)cc2)CC1 returned VP16 counter 7.1µM* and RORg inh inconclusive.
O=C(CCCN1C(=O)/C(=C/c2ccc(F)cc2)SC1=S)NCCCn1ccnc1 was read as VP16 counter inconclusive and RORg inh 8.9µM*.
O=C(CN1C(=O)/C(=C/c2ccccc2F)Sc2ccccc21)N1CCN(c2ccccn2)CC1 was read as KinaseGlo FLuc 3%, VP16 counter -3% and RORg inh 5%.
Screening O=c1c(O)c(-c2ccc(O)cc2)oc2cc(O)cc(O)c12 returned KinaseGlo FLuc 1%, VP16 counter -24% and RORg inh -25%.
`Cn1cc(Br)c(C(=O)NN2C(=O)C3C(C2=O)C2C=CC3C23CC3)n1` (stereo unspecified) gave KinaseGlo FLuc -1%, VP16 counter 0% and RORg inh -4%.
Screening COc1ccc(COc2ccccc2C(=O)NCc2ccccc2)cc1F returned KinaseGlo FLuc 2%, VP16 counter -30% and RORg inh 10%[10 µM].
COc1ccccc1N1C(=O)C2C(C(=O)c3ccccc3)=NN(c3ccccc3OC)C2C1=O (stereo unspecified) was read as VP16 counter -1% and RORg inh 2%.
For O=C(O)c1ccc(NC2=C(N3CCOCC3)C(=O)c3ccccc3C2=O)cc1 the results were KinaseGlo FLuc -7%, VP16 counter 1% and RORg inh 14%.
`Cc1ccc(S(=O)(=O)NN2C(=O)c3ccccc3NC2c2ccccn2)cc1` (stereo unspecified) gave KinaseGlo FLuc 2%, VP16 counter 2% and RORg inh -12%.
`Clc1cccc(C(c2ccc3nc[nH]c3c2)n2ccnc2)c1` (stereo unspecified) gave VP16 counter -5% and RORg inh 3%.
For Nc1ccc(C(=O)N/N=C2\CCCc3c2[nH]c2ccccc32)cc1 the results were KinaseGlo FLuc 0%, VP16 counter inconclusive and RORg inh inconclusive.
For CC(C)CCNC(=O)CN(Cc1ccc(F)cc1)C(=O)CCC(=O)Nc1ccccn1 the results were VP16 counter -5% and RORg inh 13%.
Screening O=C1[C@@H]2Cc3c([nH]c4ccccc34)C(c3ccccc3)N2C(=O)CN1C1CCN(Cc2ccccc2)CC1 (stereo partly specified) returned VP16 counter inconclusive and RORg inh 2.8µM*.
Screening COc1cc(/C=N/N=C2/NC(=O)C(c3ccccc3)S2)ccc1O (stereo unspecified) returned KinaseGlo FLuc 0%, VP16 counter -16% and RORg inh -1%.
For Cc1cc(/C=N/n2cnnc2)c(C)n1-c1ccc2c(c1)OCO2 the results were KinaseGlo FLuc -6%, VP16 counter 1% and RORg inh 37%.
For O=C(Nc1ccc2c(c1)C(=O)OC2)c1ccc(Cl)cc1Cl the results were VP16 counter -10% and RORg inh 22%.
`CC(C)OC(=O)CC1C(=O)NCCN1C(=S)NC(=O)c1ccccc1` (stereo unspecified) gave KinaseGlo FLuc 0%, VP16 counter -18%[10 µM] and RORg inh 18%.
Screening COc1ccc(NC(=S)NC(=O)c2cc3ccccc3o2)c(OC)c1 returned VP16 counter -24% and RORg inh 8.9µM*.
For CC(C)(C)OC1NS(=O)(=O)OCC1NCOC(Cl)(Cl)Cl (stereo unspecified) the results were VP16 counter 22µM* and RORg inh 10µM*.
COc1ccc(NC(=S)N2CCCCC2c2cccnc2)cc1 (stereo unspecified) was read as VP16 counter 8% and RORg inh -14%.
For CCCCCCCCOc1ccccc1C(=O)Nc1ccc(C(=O)OCC[N+](C)(CC)CC)cc1 the results were VP16 counter -6% and RORg inh 29%.
`O=C1CSC(c2cccc([N+](=O)[O-])c2)N1Cc1ccccc1` (stereo unspecified) gave VP16 counter 3% and RORg inh -8%.
COc1ccc(Oc2ncc3nc(-c4cccc(C#N)c4)c(=O)n(Cc4cccc(OC)c4)c3n2)cc1 was read as VP16 counter -4% and RORg inh -16%.
`S=c1[nH]nc(-c2ccc(Br)cc2)n1-c1ccc2c(c1)OCCO2` gave VP16 counter -29% and RORg inh 0.4µM*.
`Cc1ccc(OCC(=O)N/N=C/c2cccc3cccnc23)cc1` gave VP16 counter inconclusive and RORg inh 16µM*.
Cn1cnc([N+](=O)[O-])c1NC(C)(C)C was read as KinaseGlo FLuc -4%, VP16 counter 1% and RORg inh -3%.
Screening O=C(O)CN1C(=O)S/C(=C\c2cccnc2)C1=O returned VP16 counter 6% and RORg inh 8%.
For O=C(Nc1cccc(NC(=O)C2CCCO2)c1)c1ccco1 (stereo unspecified) the results were KinaseGlo FLuc -16%, VP16 counter 9% and RORg inh -18%.
Screening C#C[C@]1(O)CC[C@H]2[C@H]3CCc4cc(O)ccc4[C@@H]3CC[C@@]21C returned VP16 counter 3% and RORg inh -1%.
Screening O=C(NC(=S)N1CCc2ccccc21)c1ccc(Br)o1 returned KinaseGlo FLuc -5%, VP16 counter 0.32µM* and RORg inh 0.25µM*.
CN(C)CCCNC(=O)c1ccc(Cc2nc3ccccc3[nH]2)cc1 was read as KinaseGlo FLuc -1%.
Cc1cc(C)nc(/N=C(\N)Nc2ccc3c(c2)OCCO3)n1 was read as KinaseGlo FLuc 2%, VP16 counter -7% and RORg inh 12%.
Screening CN(C)C(=S)N=Nc1[nH]c2ccccc2c1O returned KinaseGlo FLuc -17%, VP16 counter 5.6µM* and RORg inh 0.89µM*.

High-throughput results as filed in PubChem BioAssay.
